# From PubChem BioAssay AID1159580 (chemical genetic matrix, 2015)
# Values joined by “and” are separate entries in the source; they are usually repeats but may differ in a detail not shown here. Identical values can stand only once. In all, about 5,500 compounds went through this assay and about 2,000 (36%) were called active. Roughly 18% stayed inconclusive and do not appear here. The list shows a part of the results. Values without a mark were called inactive. Rule as the data show it: active = normalized growth mostly below about 0.91 (no sharp cut-off); inconclusive = no clear call, values can overlap the other calls; inactive = mostly above about 0.92.
# Experiment: chemical genetic growth profiling, strain panel (AID 1159580);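 also: tested at 20 µM; growth read once vehicle control cultures reached saturation at 30 °C; 1 = growth at the plate median or of vehicle wells; lower values mean less growth of the strain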
# Details: S. cerevisiae deletion strains, growth OD
compound,measurement,setting,value
CC(=O)Oc1ccc(/C=C/c2cc(OC(C)=O)cc(OC(C)=O)c2)cc1,normalized growth,"locus YAL021C, strain ccr4, active compounds read low",0.979
same,normalized growth,"locus YAL026C, strain drs2, active compounds read low",0.984
same,normalized growth,"locus YAL030W, strain snc1, active compounds read low",0.97
same,normalized growth,"locus YBL061C, strain skt5, active compounds read low",0.976
same,normalized growth,"locus YBR009C, strain hhf1, active compounds read low",0.962
same,normalized growth,"locus YBR021W, strain FUR4, active compounds read low",0.96
same,normalized growth,"locus YBR023C, strain chs3, active compounds read low",0.975
same,normalized growth,"locus YBR171W, strain sec66, active compounds read low",0.978
same,normalized growth,"locus YBR229C, strain ROT2, active compounds read low",0.997
same,normalized growth,"locus YBR231C, strain swc5, active compounds read low",0.986
same,normalized growth,"locus YBR279W, strain paf1, active compounds read low",0.978
same,normalized growth,"locus YCL011C, strain gbp2, active compounds read low",0.972
same,normalized growth,"locus YCL016C, strain dcc1, active compounds read low",0.98
same,normalized growth,"locus YCL029C, strain bik1, active compounds read low",1.01
same,normalized growth,"locus YCL061C, strain MRC1, active compounds read low",0.953
same,normalized growth,"locus YCL069W, strain vba3, active compounds read low",0.984
same,normalized growth,"locus YCR088W, strain abp1, active compounds read low",0.979
same,normalized growth,"locus YDL005C, strain med2, active compounds read low",0.963
same,normalized growth,"locus YDL035C, strain GPR1, active compounds read low",0.984
same,normalized growth,"locus YDL040C, strain nat1, active compounds read low",0.963
same,normalized growth,"locus YDL074C, strain BRE1, active compounds read low",0.982
same,normalized growth,"locus YDL101C, strain DUN1, active compounds read low",0.993
same,normalized growth,"locus YDL134C, strain PPH21, active compounds read low",0.97
same,normalized growth,"locus YDL185W, strain tfp1, active compounds read low",1.02
same,normalized growth,"locus YDL192W, strain arf1, active compounds read low",0.997
same,normalized growth,"locus YDR001C, strain nth1, active compounds read low",0.987
same,normalized growth,"locus YDR069C, strain doa4, active compounds read low",0.966
same,normalized growth,"locus YDR101C, strain arx1, active compounds read low",0.987
same,normalized growth,"locus YDR137W, strain rgp1, active compounds read low",0.925
same,normalized growth,"locus YDR159W, strain sac3, active compounds read low",0.951
same,normalized growth,"locus YDR162C, strain NBP2, active compounds read low",0.977
same,normalized growth,"locus YDR195W, strain ref2",0.985
same,normalized growth,"locus YDR297W, strain sur2, active compounds read low",0.979
same,normalized growth,"locus YDR318W, strain mcm21, active compounds read low",0.986
same,normalized growth,"locus YDR334W, strain swr1, active compounds read low",0.981
same,normalized growth,"locus YDR335W, strain msn5, active compounds read low",0.987
same,normalized growth,"locus YDR388W, active compounds read low",1
same,normalized growth,"locus YDR392W, strain spt3, active compounds read low",0.668 (active)
same,normalized growth,"locus YDR502C, strain sam2, active compounds read low",0.999
same,normalized growth,"locus YEL003W, strain gim4, active compounds read low",0.969
same,normalized growth,"locus YEL037C, strain rad23, active compounds read low",0.983
same,normalized growth,"locus YEL061C, strain CIN8 (second series), active compounds read low",0.99
same,normalized growth,"locus YEL061C, strain CIN8, active compounds read low",0.999
same,normalized growth,"locus YER015W, strain faa2, active compounds read low",0.974
same,normalized growth,"locus YER016W, strain bim1, active compounds read low",0.976
same,normalized growth,"locus YER110C, active compounds read low",1.01
same,normalized growth,"locus YER111C, strain swi4, active compounds read low",0.976
same,normalized growth,"locus YER155C, strain BEM2 (second series), active compounds read low",0.924
same,normalized growth,"locus YER155C, strain BEM2, active compounds read low",1.01
same,normalized growth,"locus YER167W, strain BCK2, active compounds read low",0.991
same,normalized growth,"locus YFR010W, strain ubp6, active compounds read low",0.985
same,normalized growth,"locus YGL078C, strain dbp3, active compounds read low",0.996
same,normalized growth,"locus YGL086W, strain mad1, active compounds read low",0.994
same,normalized growth,"locus YGL167C, strain pmr1, active compounds read low",0.978
same,normalized growth,"locus YGL173C, strain kem1, active compounds read low",0.961
same,normalized growth,"locus YGL227W, strain vid30, active compounds read low",0.982
same,normalized growth,"locus YGL240W, strain doc1, active compounds read low",0.942
same,normalized growth,"locus YGL248W, strain PDE1, active compounds read low",0.974
same,normalized growth,"locus YGL253W, strain hxk2, active compounds read low",0.973
same,normalized growth,"locus YGR135W, strain pre9, active compounds read low",0.977
same,normalized growth,"locus YGR229C, strain SMI1, active compounds read low",1.01
same,normalized growth,"locus YGR252W, strain gcn5, active compounds read low",0.951
same,normalized growth,"locus YHR013C, strain ard1, active compounds read low",0.978
same,normalized growth,"locus YHR027C, strain rpn1, active compounds read low",0.975
same,normalized growth,"locus YHR030C, strain SLT2, active compounds read low",1.01 and 1.03
same,normalized growth,"locus YHR079C, strain IRE1 (second series), active compounds read low",1
same,normalized growth,"locus YHR079C, strain IRE1, active compounds read low",1.03
same,normalized growth,"locus YHR094C, strain hxt1, active compounds read low",1
same,normalized growth,"locus YHR129C, strain ARP1, active compounds read low",0.985
same,normalized growth,"locus YHR142W, strain chs7, active compounds read low",0.968
same,normalized growth,"locus YHR200W, strain rpn10, active compounds read low",1.01
same,normalized growth,"locus YIL066C, strain RNR3, active compounds read low",0.965
same,normalized growth,"locus YIL073C, strain SPO22, active compounds read low",1.04
same,normalized growth,"locus YIL125W, strain kgd1, active compounds read low",1.02
same,normalized growth,"locus YIR030C, strain dcg1, active compounds read low",0.99
same,normalized growth,"locus YJL092W, strain hpr5, active compounds read low",0.977
same,normalized growth,"locus YJL095W, strain BCK1 (second series), active compounds read low",0.983
same,normalized growth,"locus YJL095W, strain BCK1, active compounds read low",0.962 and 0.998
same,normalized growth,"locus YJL115W, strain asf1, active compounds read low",0.992
same,normalized growth,"locus YJL129C, strain trk1, active compounds read low",0.978
same,normalized growth,"locus YJL134W, strain LCB3, active compounds read low",1.01
same,normalized growth,"locus YJL154C, strain vps35, active compounds read low",0.983
same,normalized growth,"locus YJL164C, strain tpk1, active compounds read low",0.96
same,normalized growth,"locus YJL166W, strain qcr8, active compounds read low",0.95
same,normalized growth,"locus YJL168C, strain set2, active compounds read low",0.997
same,normalized growth,"locus YJL187C, strain SWE1 (second series), active compounds read low",0.98
same,normalized growth,"locus YJL187C, strain SWE1, active compounds read low",0.993
same,normalized growth,"locus YJR043C, strain POL32, active compounds read low",0.979
same,normalized growth,"locus YJR066W, strain TOR1, active compounds read low",0.972
same,normalized growth,"locus YJR075W, strain HOC1, active compounds read low",0.985
same,normalized growth,"locus YKL009W, strain mrt4, active compounds read low",1.04
same,normalized growth,"locus YKL068W, active compounds read low",1
same,normalized growth,"locus YKL085W, strain MDH1 (second series), active compounds read low",0.999
same,normalized growth,"locus YKL085W, strain MDH1, active compounds read low",0.999
same,normalized growth,"locus YKL160W, strain elf1, active compounds read low",0.959
same,normalized growth,"locus YKL190W, strain CNB1, active compounds read low",1
same,normalized growth,"locus YKR001C, strain vps1, active compounds read low",0.982
same,normalized growth,"locus YKR026C, strain gcn3, active compounds read low",0.979
same,normalized growth,"locus YKR091W, strain srl3, active compounds read low",0.983
same,normalized growth,"locus YLL001W, strain dnm1, active compounds read low",0.966
same,normalized growth,"locus YLL026W, active compounds read low",0.976
same,normalized growth,"locus YLL041C, strain sdh2, active compounds read low",0.98
same,normalized growth,"locus YLR027C, strain aat2, active compounds read low",0.979
same,normalized growth,"locus YLR039C, strain RIC1, active compounds read low",0.928
same,normalized growth,"locus YLR058C, strain SHM2, active compounds read low",0.99
same,normalized growth,"locus YLR102C, strain apc9, active compounds read low",1.03
same,normalized growth,"locus YLR113W, strain HOG1, active compounds read low",0.934
same,normalized growth,"locus YLR221C, strain rsa3, active compounds read low",0.949
same,normalized growth,"locus YLR258W, strain gsy2, active compounds read low",0.957
same,normalized growth,"locus YLR262C, strain YPT6 (second series), active compounds read low",0.907
same,normalized growth,"locus YLR262C, strain YPT6, active compounds read low",0.925
same,normalized growth,"locus YLR268W, strain sec22, active compounds read low",0.999
same,normalized growth,"locus YLR320W, strain mms22, active compounds read low",0.921
same,normalized growth,"locus YLR330W, strain CHS5, active compounds read low",0.996
same,normalized growth,"locus YLR342W, strain FKS1 (second series), active compounds read low",1.01
same,normalized growth,"locus YLR342W, strain FKS1, active compounds read low",0.968
same,normalized growth,"locus YLR357W, strain rsc2, active compounds read low",0.937
same,normalized growth,"locus YLR370C, strain arc18, active compounds read low",0.981
same,normalized growth,"locus YLR371W, strain rom2, active compounds read low",0.995
same,normalized growth,"locus YLR384C, strain iki3, active compounds read low",0.959
same,normalized growth,"locus YLR418C, strain cdc73, active compounds read low",0.889
same,normalized growth,"locus YML016C, strain PPZ1, active compounds read low",0.999
same,normalized growth,"locus YML032C, strain rad52, active compounds read low",1.01
same,normalized growth,"locus YML120C, strain ndi1, active compounds read low",0.985
same,normalized growth,"locus YML124C, strain tub3, active compounds read low",0.998
same,normalized growth,"locus YMR078C, strain ctf18, active compounds read low",1.01
same,normalized growth,"locus YMR125W, strain sto1, active compounds read low",0.974
same,normalized growth,"locus YMR129W, active compounds read low",0.985
same,normalized growth,"locus YMR205C, strain PFK2, active compounds read low",0.948
same,normalized growth,"locus YMR223W, strain ubp8, active compounds read low",0.959
same,normalized growth,"locus YMR231W, strain pep5, active compounds read low",0.965
same,normalized growth,"locus YMR263W, strain SAP30, active compounds read low",0.988
same,normalized growth,"locus YMR307W, strain GAS1, active compounds read low",1.16
same,normalized growth,"locus YNL067W, strain RPL9B, active compounds read low",0.973
same,normalized growth,"locus YNL071W, strain lat1, active compounds read low",0.952
same,normalized growth,"locus YNL153C, strain GIM3, active compounds read low",0.989
same,normalized growth,"locus YNL183C, strain NPR1, active compounds read low",0.935
same,normalized growth,"locus YNL209W, strain ssb2, active compounds read low",0.984
same,normalized growth,"locus YNL233W, strain BNI4, active compounds read low",0.948
same,normalized growth,"locus YNL248C, strain rpa49, active compounds read low",0.961
same,normalized growth,"locus YNL250W, strain rad50, active compounds read low",0.998
same,normalized growth,"locus YNL271C, strain bni1, active compounds read low",1.02
same,normalized growth,"locus YNL298W, strain CLA4, active compounds read low",0.989
same,normalized growth,"locus YNL307C, strain MCK1, active compounds read low",0.977
same,normalized growth,"locus YNL322C, strain KRE1 (second series), active compounds read low",0.964
same,normalized growth,"locus YNR049C, strain mso1, active compounds read low",0.978
same,normalized growth,"locus YNR052C, strain pop2, active compounds read low",0.981
same,normalized growth,"locus YOL006C, strain TOP1, active compounds read low",0.883
same,normalized growth,"locus YOL012C, strain htz1",0.967
same,normalized growth,"locus YOL147C, strain pex11, active compounds read low",1
same,normalized growth,"locus YOR001W, strain rrp6, active compounds read low",0.96
same,normalized growth,"locus YOR061W, strain CKA2, active compounds read low",1.01
same,normalized growth,"locus YOR069W, strain VPS5, active compounds read low",1
same,normalized growth,"locus YOR070C, strain gyp1, active compounds read low",0.959
same,normalized growth,"locus YOR080W, strain dia2, active compounds read low",1.01
same,normalized growth,"locus YOR083W, strain WHI5, active compounds read low",0.958
same,normalized growth,"locus YOR106W, strain vam3, active compounds read low",0.988
same,normalized growth,"locus YOR136W, strain idh2, active compounds read low",1.01
same,normalized growth,"locus YOR144C, strain elg1, active compounds read low",1.01
same,normalized growth,"locus YOR184W, strain ser1, active compounds read low",0.904
same,normalized growth,"locus YOR231W, strain MKK1, active compounds read low",1
same,normalized growth,"locus YOR265W, strain rbl2, active compounds read low",0.968
same,normalized growth,"locus YOR270C, strain vph1, active compounds read low",0.919
same,normalized growth,"locus YOR290C, strain snf2, active compounds read low",0.944
same,normalized growth,"locus YOR316C, strain cot1, active compounds read low",1.02
same,normalized growth,"locus YPL051W, strain arl3, active compounds read low",0.98
same,normalized growth,"locus YPL055C, strain LGE1, active compounds read low",0.947
same,normalized growth,"locus YPL078C, strain atp4, active compounds read low",0.963
same,normalized growth,"locus YPL106C, strain sse1, active compounds read low",0.91
same,normalized growth,"locus YPL240C, strain hsp82, active compounds read low",0.976
same,normalized growth,"locus YPL241C, strain CIN2, active compounds read low",0.998
same,normalized growth,"locus YPL256C, strain CLN2, active compounds read low",1.04
same,normalized growth,"locus YPR119W, strain clb2, active compounds read low",1.01
same,normalized growth,"locus YPR141C, strain kar3, active compounds read low",1.01
same,normalized growth,"locus YPR163C, strain tif3, active compounds read low",0.994
same,normalized growth,"locus YPR167C, strain met16, active compounds read low",1.02
same,normalized growth,"strain wtn01, active compounds read low",1.01
